From PubChem BioAssay (Tox21) come the findings set out here.

Several values for one entry are separate records, joined by “and”; a condition that tells them apart may be missing. Equal values may be shown once. Results filed as inconclusive are left out. A structure can be active in one record and inactive in another. Activity calls are given as the source filed them. Unless noted, calls follow the shape of the dose curve; as a rule, active = well fitted curve in the direction sought with a large enough effect in the repeat runs; inconclusive = weak or mixed curves; inactive = no such curve, though single readings can be large; an effect the other way counts as inactive or inconclusive.

Test [1] in a line: A CellTox Green Cytotoxicity Assay to monitor cytotoxicity in HepG2 cells - 8 hour (AID 1224890). Also: nearly all actives have a fitted effect of over 45% in size. Also: potency is read from the fitted curve at half-maximal effect. The essentials:
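Continuous culture of HepG2 cells with a membrane-impermeant DNA dye; rising fluorescence marks dead cells. Compound exposure lasted up to 40 h at 37 C, with reads every 8 h from 0 h.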

Test [2] in a line: qHTS assay to identify small molecule antagonists of the estrogen receptor alpha (ER-alpha) signaling pathway using the BG1 cell line in the presence of 0.1 nM 17-beta-estradiol - cell viability counter screen (AID 1259241). Also: nearly all actives have a fitted effect of over 40% in size. Also: potency is read from the fitted curve at half-maximal effect. The method in brief:
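Measures cytotoxicity alongside the ER-alpha antagonist readout: VM7Luc4E2 cells, charcoal-stripped serum, 0.1 nM 17beta-estradiol final, 22 hr compound incubation at 37C, CellTiter-Fluor fluorescence.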
In general terms: qHTS replaces the single test concentration by a dilution series.

Test [3] is described as follows: qHTS assay to identify small molecule antagonists of the androgen receptor (AR) signaling pathway using the MDA cell line in the presence of 0.5 nM R1881 - cell viability counter screen (AID 1259242). Also: nearly all actives have a fitted effect of over 45% in size. Also: potency is read from the fitted curve at half-maximal effect. The essentials:
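Fluorescence from CellTiter-Fluor, which reports protease activity of live cells, was read 30 min after reagent addition to MDA-kb2 cells that had been incubated 16 hr with compound and 0.5 nM R1881.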

The target of test [4] is Androgen receptor (Homo sapiens) (UniProt P10275). Put plainly: qHTS assay to identify small molecule antagonists of the androgen receptor (AR) signaling pathway using the MDA cell line in the presence of 0.5 nM R1881 (AID 1259243). Also: nearly all actives have a fitted effect of over 50% in size. Also: potency is read from the fitted curve at half-maximal effect. The method in brief: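 Inhibition of R1881 (0.5 nM final) induced reporter signal was measured in human MDA-kb2 cells; note the MMTV promoter also responds to GR. Exposure lasted 16 hr at 37C.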

The target of test [5] is Estrogen receptor (Homo sapiens) (UniProt P03372). Put plainly: qHTS assay to identify small molecule antagonists of the estrogen receptor alpha (ER-alpha) signaling pathway using the BG1 cell line in the presence of 0.1 nM 17-beta-estradiol (AID 1259244). Also: nearly all actives have a fitted effect of over 50% in size. Also: potency is read from the fitted curve at half-maximal effect. The essentials:
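Quantitative high-throughput screen in VM7Luc4E2 cells: compound plus 0.1 nM E2 (final), 22 h, 37C, 5% CO2; ONE-Glo added, 30 min room temperature, luminescence measured.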

Test [6] can be described thus: qHTS assay to identify small molecule phospholipidosis (PLD) inducers (AID 1259344; active = well fitted curve in the direction sought with a large enough effect; an effect the other way counts as inactive or inconclusive). The method in brief:
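HepG2 cells grown on collagen I take up LipidTOX Red while exposed to compound for 24 h; after fixation they are imaged at 20x and pit metrics are extracted.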

Test [7] can be described thus: qHTS assay to identify small molecule HDAC inhibitors (AID 1259364). Also: nearly all actives have a fitted effect of over 45% in size. Also: potency is read from the fitted curve at half-maximal effect. The method in brief: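 Endogenous HDAC class I/II activity was measured in wild-type HCT-116 cells by HDAC-Glo luminescence after 2 h compound treatment.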
The nature of test [8]: qHTS assay to identify small molecule HDAC inhibitors - cell viability counter screen (AID 1259365). Also: series mostly up to about 92 µM; nearly all actives have a fitted effect of over 50% in size. The method in brief: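 Following a 2hr exposure of overnight-plated wild-type HCT-116 cells to DMSO-delivered compounds, CellTiter-Glo was added and luminescence recorded after 30min at room temperature.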
Test [9] can be described thus: qHTS assay to identify small molecule agonists of the sonic hedgehog signaling (Shh) pathway - cell viability counter screen (AID 1259366). Also: nearly all actives have a fitted effect of over 50% in size. Also: potency is read from the fitted curve at half-maximal effect. The method in brief: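 After a 4hr attachment at 37C, NIH/3T3 cells bearing an integrated Gli1-driven luciferase reporter were dosed with compounds. Treatment lasted 24hr, with the final hour including CellTiter-Fluor for a fluorescence viability measurement.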

A short description of test [10]: qHTS assay to identify small molecule antagonists of the sonic hedgehog signaling (Shh) pathway - cell viability counter screen (AID 1259367). Also: nearly all actives have a fitted effect of over 55% in size. Also: potency is read from the fitted curve at half-maximal effect. The method in brief:
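After a 4 hr settling period, 3T3 Gli1-Luc cells were treated with DMSO-dissolved chemicals and conditioned medium, kept 24 hr at 37C in 5% CO2, and assayed for viability by CellTiter-Fluor fluorescence following 1 hr reagent incubation.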

Androgen receptor (Homo sapiens), sequence (P10275 whole entry, looked up): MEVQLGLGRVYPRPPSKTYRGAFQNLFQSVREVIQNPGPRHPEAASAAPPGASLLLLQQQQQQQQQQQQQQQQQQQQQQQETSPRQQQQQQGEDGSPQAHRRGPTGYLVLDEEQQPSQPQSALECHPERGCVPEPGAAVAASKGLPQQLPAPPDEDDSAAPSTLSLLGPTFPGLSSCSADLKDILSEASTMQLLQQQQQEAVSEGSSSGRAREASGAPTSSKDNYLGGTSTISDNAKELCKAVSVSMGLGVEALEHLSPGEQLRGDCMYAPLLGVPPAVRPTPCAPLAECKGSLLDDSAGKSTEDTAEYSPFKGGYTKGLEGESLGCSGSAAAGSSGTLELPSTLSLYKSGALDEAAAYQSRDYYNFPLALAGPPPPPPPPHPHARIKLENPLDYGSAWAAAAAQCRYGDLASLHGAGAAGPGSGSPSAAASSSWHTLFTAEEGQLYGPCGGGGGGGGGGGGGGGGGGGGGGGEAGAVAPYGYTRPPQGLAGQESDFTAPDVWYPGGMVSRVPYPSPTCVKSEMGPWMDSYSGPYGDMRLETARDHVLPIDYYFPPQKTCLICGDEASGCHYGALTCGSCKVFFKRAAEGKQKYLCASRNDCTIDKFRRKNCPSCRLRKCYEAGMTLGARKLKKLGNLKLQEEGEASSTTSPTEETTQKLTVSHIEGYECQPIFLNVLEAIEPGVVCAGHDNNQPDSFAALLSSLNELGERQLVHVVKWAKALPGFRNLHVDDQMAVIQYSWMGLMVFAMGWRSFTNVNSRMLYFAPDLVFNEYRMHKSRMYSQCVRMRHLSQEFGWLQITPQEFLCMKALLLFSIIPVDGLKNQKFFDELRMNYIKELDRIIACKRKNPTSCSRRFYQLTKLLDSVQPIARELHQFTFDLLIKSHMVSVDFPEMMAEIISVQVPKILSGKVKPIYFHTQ
Estrogen receptor (Homo sapiens), sequence (P03372 whole entry, looked up): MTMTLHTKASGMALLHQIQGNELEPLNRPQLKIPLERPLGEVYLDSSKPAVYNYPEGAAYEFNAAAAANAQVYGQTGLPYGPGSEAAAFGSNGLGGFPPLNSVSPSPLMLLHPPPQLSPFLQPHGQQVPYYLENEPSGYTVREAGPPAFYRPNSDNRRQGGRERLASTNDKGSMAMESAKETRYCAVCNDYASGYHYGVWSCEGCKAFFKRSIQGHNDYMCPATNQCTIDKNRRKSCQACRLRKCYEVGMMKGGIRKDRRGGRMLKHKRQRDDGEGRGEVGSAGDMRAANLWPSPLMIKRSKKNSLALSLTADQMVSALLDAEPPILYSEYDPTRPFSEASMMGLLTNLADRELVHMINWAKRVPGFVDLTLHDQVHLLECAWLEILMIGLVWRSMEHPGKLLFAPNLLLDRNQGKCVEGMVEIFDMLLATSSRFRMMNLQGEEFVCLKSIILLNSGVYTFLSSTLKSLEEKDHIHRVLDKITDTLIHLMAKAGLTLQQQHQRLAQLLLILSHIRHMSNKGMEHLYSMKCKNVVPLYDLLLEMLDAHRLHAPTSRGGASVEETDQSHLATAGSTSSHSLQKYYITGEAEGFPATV

Regarding `CCCCCCCCOC(=O)c1ccccc1C(=O)OCCCCCCCC`, the Potency entry in test [1], in test [2], in [3], in test [4], in [5] and in test [7] was “inactive” in each case. Moreover, the Potency result in [9] and in [10] was “inactive” in each case. Besides, the outcome in test [6] and in test [8] was inactive.

`CCCCOCCOP(=O)(OCCOCCCC)OCCOCCCC`: the Potency entry in [1], in test [2], in [3], in [5], in test [7] and in test [9] was “inactive” in each case. The Potency result in test [10] is “inactive”. For the same compound, the outcome in test [8] was inactive.

`CCCCC(CC)COC(=O)c1ccc(C(=O)OCC(CC)CCCC)c(C(=O)OCC(CC)CCCC)c1` (stereo not given): the Potency result in test [1], in [2], in test [3], in test [4], in [7] and in test [9] was “inactive” throughout. In addition, the Potency entry in test [10] was “inactive”. For the same compound, in test [8], the compound was classed as inactive.

In the case of `O=C(Nc1ccc(Br)cc1)c1cc(Br)cc(Br)c1O`, the Potency result in test [1] was “inactive and 43.6 µM (active)”; in [3], 13.3 µM (active); in test [5], 6.83 µM (active) and 10.9 µM (active); in test [9], 30.5 µM (active). Also, the Potency result in test [2] is “inactive”. For the same compound, the result in test [6] and in test [8] was inactive.

As for `CCc1cccc(CC)c1N(COC)C(=O)CCl`, the Potency result in [1], in test [2], in [3] and in test [7] was “inactive” each time. Moreover, the Potency in test [4] is 23.5 µM (active) and 27.3 µM (active); in test [5] it was 47 µM (active); in [9], 27.3 µM (active); in test [10], 59.1 µM (active). Also, the outcome in test [8] was inactive.

For the compound `CCC(C)(C)c1ccc(O)cc1`, the Potency entry in [1] was “inactive and 43.6 µM (active)”. The Potency result in test [2], in test [3], in test [5], in test [7], in [9] and in test [10] was “inactive” in each case. Further, the call in test [6] and in test [8] was inactive.

Take `CNC(=O)Oc1cccc2c1OC(C)(C)O2`: the Potency entry in test [1], in [2], in test [3], in [5], in test [7] and in [9] was “inactive” in each case. The Potency result in test [10] was “inactive”. Besides, the result in test [8] was inactive.

On to `CCN(CC)C(=O)SCc1ccc(Cl)cc1`, for which the Potency result in [1], in [2], in test [3], in test [5], in [7] and in test [9] was “inactive” each time. Moreover, in [10], the Potency entry was “inactive”. Moreover, the outcome in test [8] was inactive.

Regarding `C=C(C)[C@H]1Cc2c(ccc3c2O[C@@H]2COc4cc(OC)c(OC)cc4[C@@H]2C3=O)O1`, the Potency result in test [1] and in test [7] was “inactive” in each case. The Potency in [2] was 0.0486 µM (active); in test [3], 78 nM (active) and 54.5 nM (active) and 106 nM (active); in [4] it was 31 nM (active) and 19.3 nM (active) and 47.3 nM (active); in test [9], 24.7 µM (active) and inactive; in test [10] it was 22 µM (active) and 6.11 µM (active). Further, the compound was classed as inactive in test [6] and in test [8].

With `CC(C)(OOC(C)(C)c1ccccc1)c1ccccc1`, the Potency result in [1], in [2], in [3], in test [7], in test [9] and in test [10] was “inactive” in each case. The Potency in test [4] is 24 µM (active). In [8], the outcome was inactive.

As to `N#Cc1cc(Br)c(O)c(Br)c1`, the Potency result in [1], in [2], in test [3], in test [7], in test [9] and in [10] was “inactive” in each case. The Potency in test [4] is 61.1 µM (active) and 46.8 µM (active); in test [5], 61.1 µM (active) and 41.7 µM (active). In addition, the compound was called inactive in test [8].

On to `NCc1cccnc1`, for which the Potency entry in test [1], in [2], in test [3], in [5], in [9] and in [10] was “inactive” throughout. Moreover, the call in test [6] and in [8] was inactive.

Consider `COP(=S)(OC)Oc1cc(Cl)c(Cl)cc1Cl`, for which the Potency result in test [1], in test [2], in test [3], in [5], in [7] and in [9] was “inactive” throughout. Besides, the Potency result in test [10] was “inactive”. The Potency in test [4] was 54.1 µM (active) and inactive. In addition, the call in test [6] and in test [8] was inactive.

Turning to `COc1ccc(C(CN(C)C)C2(O)CCCCC2)cc1` (stereo not given), the Potency result in test [1], in test [2], in [3], in [7], in test [9] and in [10] was “inactive” in each case. Besides, the compound was classed as inactive in [6] and in test [8].

On to `O=S(=O)(Oc1ccc(Cl)cc1)c1ccc(Cl)cc1`, for which the Potency result in test [1], in test [2], in test [3], in [5], in test [9] and in [10] was “inactive” in each case. The call in [8] was inactive.

Take `CC(C)c1ccc(CO)cc1`: the Potency result in test [1], in [2], in [3], in test [5], in [7] and in [9] was “inactive” in each case. Besides, the Potency result in [10] is “inactive”. Besides, the call in test [8] was inactive.

`Oc1c(Cl)c(Cl)c(Cl)c(Cl)c1Cl`: the Potency entry in test [1], in [2], in test [3], in test [7], in test [9] and in test [10] was “inactive” in each case. Moreover, the Potency in test [5] is 30 µM (active) and 30.6 µM (active). Besides, the compound was classed as inactive in test [8].

Turning to `C=C(C)C(=O)OCC1CO1` (stereo not given), the Potency entry in test [1], in test [2], in [3], in test [5], in test [9] and in test [10] was “inactive” throughout. In [8], the compound was classed as inactive.

For `N[C@@H](Cc1ccc(N(CCCl)CCCl)cc1)C(=O)O`, the Potency entry in test [1], in test [2], in test [3], in [7] and in test [9] was “inactive” each time. Moreover, the call in test [6] and in [8] was inactive.

Regarding `CCOCN(C(=O)CCl)c1c(C)cccc1CC`, the Potency entry in test [1], in test [2], in [3] and in test [7] was “inactive” in each case. The Potency was 45.9 µM (active) and 48.6 µM (active) in test [5]; 57.7 µM (active) and 30.6 µM (active) in test [9]; 54.5 µM (active) in [10]. Moreover, the compound was classed as inactive in test [8].

`CCCCCCOC(=O)c1ccccc1C(=O)OCCCCCC`: the Potency entry in test [1], in test [2], in test [3], in [5], in test [9] and in test [10] was “inactive” throughout. In addition, the Potency in [7] was 49.5 µM (active) and inactive. Further, the outcome in test [8] was inactive.

Regarding `CNC(=O)N(C)c1nnc(C(C)(C)C)s1`, the Potency entry in [1], in test [2], in [3], in test [5], in [9] and in [10] was “inactive” throughout. For the same compound, the compound was classed as inactive in test [8].

Consider `CC(C)=CC1C(C(=O)OCc2coc(Cc3ccccc3)c2)C1(C)C` (stereo not given), for which the Potency entry in test [1], in [2], in [3], in [5], in test [9] and in test [10] was “inactive” throughout. Also, the result in test [8] was inactive.

Take `Nc1ccc(-c2ccccc2)cc1`: the Potency entry in [1], in test [2], in [3], in test [5], in [9] and in [10] was “inactive” each time. In test [8], the compound was called inactive.

On to `c1nc[nH]n1`, for which the Potency entry in test [1], in test [2], in test [3], in [5], in test [9] and in test [10] was “inactive” in each case. For the same compound, the result in test [8] was inactive.
